For 27 compounds, Potency results are on record in PubChem BioAssay (NCATS).

Test [1] in a line: Quantitative High-Throughput drug screen in 47 multiple myeloma cell lines against the NCATS MIPE library collection: XG1_PLB cell viability assay (AID 1919866). Note: nearly all actives have a fitted effect of over 35% in size. The gist of the method: (§1)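 500 cells/well per myeloma line exposed to pinned MIPE 4.0 compounds for 48 h at 37 °C, 5% CO2. Viability read as ATP by CellTiter-Glo luminescence, normalised to DMSO-only (100%) and media-only (0%) wells.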

Test [2] in a line: Quantitative High-Throughput drug screen in 47 multiple myeloma cell lines against the NCATS MIPE library collection: UTMC2_PLB cell viability assay (AID 1919868). Note: nearly all actives have a fitted effect of over 55% in size. To be noted: CellTiter-Glo ATP luminescence, 48 h; viability (% of DMSO control): at 45.8 µM (top of the series). The method in brief: as §1
(In general: ATP-based viability assays read luminescence as a measure of living cells.)

A short description of test [3]: Quantitative High-Throughput drug screen in 47 multiple myeloma cell lines against the NCATS MIPE library collection: PCM6_Riken cell viability assay (AID 1919870). Note: nearly all actives have a fitted effect of over 30% in size. The method in brief: as §1
The nature of test [4]: Quantitative High-Throughput drug screen in 47 multiple myeloma cell lines against the NCATS MIPE library collection: RPMI8226_ATCC cell viability assay (AID 1919871). Note: nearly all actives have a fitted effect of over 30% in size. The gist of the method: as §1
Test [5] in a line: Quantitative High-Throughput drug screen in 47 multiple myeloma cell lines against the NCATS MIPE library collection: KMS11_JCRBsus cell viability assay (AID 1919873). Note: nearly all actives have a fitted effect of over 50% in size. The gist of the method:
as §1

A short description of test [6]: Quantitative High-Throughput drug screen in 47 multiple myeloma cell lines against the NCATS MIPE library collection: KMS28BM_JCRB cell viability assay (AID 1919874). Note: nearly all actives have a fitted effect of over 35% in size. The method in brief:
as §1

Test [7] is described as follows: Quantitative High-Throughput drug screen in 47 multiple myeloma cell lines against the NCATS MIPE library collection: OPM2_DSMZ cell viability assay (AID 1919872). Note: nearly all actives have a fitted effect of over 30% in size. The gist of the method:
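Approved and investigational drugs from MIPE 4.0 were added by pin tool to 500 cells per well. After 48 hours at 37C, ATP-based CellTiter-Glo luminescence indicated remaining viability.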

Test [8] is described as follows: Quantitative High-Throughput drug screen in 47 multiple myeloma cell lines against the NCATS MIPE library collection: VP6_DJ cell viability assay (AID 1919867). Note: nearly all actives have a fitted effect of over 40% in size. The gist of the method:
as §1

Test [9] in a line: Quantitative High-Throughput drug screen in 47 multiple myeloma cell lines against the NCATS MIPE library collection: PE2_PLB cell viability assay (AID 1919869). Note: nearly all actives have a fitted effect of over 35% in size. The method in brief: as §1

Results filed as inconclusive are left out. Unmarked numbers belong to inactive results. Calls of active or inactive are those of the source. Calls come from the whole dose curve; as a rule, active = well fitted cell-killing curve with a large enough effect; inconclusive = small, poorly fitted or top-dose-only effect, or effect the other way; inactive = no such curve, though single readings can be large or run the other way.
Potency is the fitted concentration of half-maximal effect.

For `O=C(N[C@@H](c1ccccc1)[C@@H]1CCCCN1)c1cccc(C(F)(F)F)c1Cl`, the Potency in test [1] was 23.5 µM (active); in test [3] it was 23.5 µM (active); in [4], 1.66 µM (active). The Potency result in test [2], in [5] and in test [6] was “inactive” each time.
For the compound `O=C(Nc1c(Cl)cncc1Cl)c1ccc(OC(F)F)c(OCC2CC2)c1`, in test [1], the Potency is 18.7 µM (active). In addition, the Potency result in test [4], in [7], in test [5] and in [6] was “inactive” each time.
`COc1cccc(-c2cc(=O)c3ccccc3o2)c1N`: the results for the Potency in test [1], in test [8] and in test [9] were 1.66 µM (active), 1.32 µM (active) and 4.18 µM (active), respectively. Moreover, the Potency entry in test [4], in test [7] and in [5] was “inactive” in each case.
Consider `CC1(C)CCC2=C(O1)c1ccccc1C(=O)C2=O`, for which the Potency is 26.4 µM (active) in test [1]; 20.9 µM (active) in [9]; 20.9 µM (active) in [3]; 16.6 µM (active) in [7]; 26.4 µM (active) in test [5].
For `CO[C@H]1C=CO[C@@]2(C)Oc3c(C)c(O)c4c(O)c(c5c(c4c3C2=O)NC2(CCN(CC(C)C)CC2)N=5)=NC(=O)C(C)=CC=C[C@H](C)[C@H](O)[C@@H](C)[C@@H](O)[C@@H](C)[C@H](OC(C)=O)[C@H]1C`, the Potency in test [1] was 20.9 µM (active); in [4], 16.6 µM (active). For the same compound, the Potency entry in test [2], in test [9], in test [7], in test [5] and in test [6] was “inactive” throughout.
On to `N#C[C@H]1C[C@H]2C[C@@H]2N1C(=O)[C@@H](N)C12CC3CC(CC(O)(C3)C1)C2`, for which the Potency entry in test [1], in test [4] and in test [7] was “inactive” each time. Moreover, in [9], the Potency is 0.0026 µM (active).
Turning to `O=C1Nc2ccc(Cl)cc2C(C#CC2CC2)(C(F)(F)F)O1` (stereo unspecified), the Potency in [1] was 16.6 µM (active); in test [8] it was 16.6 µM (active); in test [9] it was 23.5 µM (active); in test [3], 23.5 µM (active); in test [5], 20.9 µM (active); in test [6], 20.9 µM (active).
For `CC[C@@H]1C=C(C)C[C@H](C)C[C@H](OC)[C@H]2O[C@@](O)(C(=O)C(=O)N3CCCC[C@@H]3C(=O)O[C@H](C(C)=C[C@@H]3CC[C@H](Cl)[C@H](OC)C3)[C@H](C)[C@@H](O)CC1=O)[C@H](C)C[C@H]2OC`, the results for the Potency in test [1], in test [9] and in test [4] were 14.8 µM (active), 20.9 µM (active) and 18.7 µM (active), respectively. Moreover, in test [7], the Potency entry is “inactive”.
As to `CO[C@H]1C[C@@H]2CC[C@@H](C)[C@@](O)(O2)C(=O)C(=O)N2CCCC[C@@H]2C(=O)O[C@H]([C@H](C)C[C@@H]2CC[C@H](OP(C)(C)=O)[C@H](OC)C2)CC(=O)[C@H](C)C=C(C)[C@@H](O)[C@@H](OC)C(=O)[C@H](C)C[C@H](C)C=CC=CC=C1C`, the Potency result in test [1], in test [2], in test [4], in [7], in test [5] and in test [6] was “inactive” in each case.
In the case of `COc1ccc(-c2coc3cc(O)cc(O)c3c2=O)cc1`, the Potency result in [1], in test [3], in [4], in test [7], in test [5] and in test [6] was “inactive” in each case.
For the compound `O=C(CCCCCCC(=O)Nc1ccccc1)NO`, the Potency in [1] was 2.96 µM (active); in [2], 0.662 µM (active); in test [9], 3.32 µM (active); in test [3], 3.32 µM (active); in test [4], 4.69 µM (active); in test [7], 4.69 µM (active). Further, the figures for the Potency in test [5] and in test [6] were 2.64 µM (active) and 2.09 µM (active), respectively.
With `CNC(=O)c1ccccc1Sc1ccc2c(C=Cc3ccccn3)n[nH]c2c1`, the Potency in test [8] is 14.8 µM (active); in test [9], 20.9 µM (active); in test [3] it was 7.43 µM (active); in test [4], 18.7 µM (active); in test [5], 1.18 µM (active); in test [6], 23.5 µM (active).
With `CC[C@H]1OC(=O)[C@H](C)[C@@H](O[C@H]2C[C@@](C)(OC)[C@@H](O)[C@H](C)O2)[C@H](C)[C@@H](O[C@@H]2O[C@H](C)C[C@H](N(C)C)[C@@H]2O)[C@](C)(O)C[C@@H](C)CN(C)[C@H](C)[C@@H](O)[C@]1(C)O`, the Potency entry in test [8], in test [9], in test [5] and in test [6] was “inactive” each time. Moreover, in test [4], the Potency was 18.7 µM (active).
Consider `COc1ccc2c3c1OC1C[C@@H](O)C=C[C@@]31CCN(C)C2` (stereo partly specified), for which the Potency in test [1] is 5.9 µM (active). For the same compound, the Potency entry in test [4], in test [7] and in [5] was “inactive” in each case.
`Cc1ccn(-c2ccc(-c3ncco3)cc2)c(=O)c1-c1ccc2nc(N)ncc2c1`: the Potency in test [1] is 3.72 µM (active); in test [8], 1.66 µM (active); in test [9] it was 4.69 µM (active). In addition, the Potency result in test [4] and in test [6] was “inactive” in each case.
For `CC(=O)OC1C(C)OC(Oc2c(-c3ccc(O)cc3)oc3cc(O)cc(O)c3c2=O)C(O)C1OC(C)=O` (stereo unspecified), the Potency entry in [1], in test [8], in test [7] and in test [6] was “inactive” each time. Moreover, the Potency in test [4] was 10.5 µM (active).
Take `CN(C[C@@H]1COCCO1)S(=O)(=O)Nc1ccc2ccc3ncc(-c4cnn(C)c4)cc3c(=O)c2c1`: the Potency in test [1] was 2.64 µM (active); in [2], 3.32 µM (active); in [9] it was 1.48 µM (active); in test [3], 1.05 µM (active); in [4] it was 16.6 µM (active); in test [5] it was 4.18 µM (active).
`COc1ccc(Cc2ccc(NC(N)=O)cc2)cc1-c1cccc(Cl)c1`: the Potency entry in [1], in test [9], in test [4] and in test [7] was “inactive” throughout. Further, the Potency in [6] was 13.2 µM (active).
With `O=C(O)CCC1CCC(c2cc(F)ccc2F)(S(=O)(=O)c2ccc(Cl)cc2)CC1` (stereo unspecified), the Potency in test [1] was 9.35 µM (active); in [3], 13.2 µM (active). In addition, the Potency result in [9], in test [4] and in test [7] was “inactive” in each case.
For the compound `Cc1ccc(/C=N/NC(=O)c2ccccc2Oc2ccccc2)o1`, the Potency in [1] was 11.8 µM (active); in test [7], 20.9 µM (active); in [5], 9.35 µM (active).
Regarding `c1cc(-c2sc(-c3ccncc3)c(-c3ccncc3)c2-c2ccncc2)ccn1`, the values for the Potency in test [1] and in [9] were 11.8 µM (active) and 14.8 µM (active), respectively. The Potency entry in test [4], in [7], in [5] and in test [6] was “inactive” throughout.
With `CN(C)c1cc(NC(=O)CNC(C)(C)C)c(O)c2c1C[C@@H]1C[C@H]3[C@H](N(C)C)C(=O)C(C(N)=O)=C(O)[C@@]3(O)C(=O)C1=C2O`, the Potency entry in test [1], in test [9], in [3], in [4], in test [5] and in [6] was “inactive” each time. In addition, in test [2], the Potency is 13.2 µM (active).
Take `CCC(=O)O[C@]1(C(=O)CO)CC[C@H]2[C@@H]3CCC4=CC(=O)CC[C@]4(C)[C@@H]3CC[C@@]21C`: the Potency in [8] is 10.5 µM (active); in test [5], 0.209 µM (active). Also, the Potency result in test [2], in test [9], in test [4] and in test [6] was “inactive” throughout.
As to `Clc1ccc(COC(Cn2ccnc2)c2ccc(Cl)cc2Cl)cc1` (stereo unspecified), the Potency is 18.7 µM (active) in test [1], 20.9 µM (active) in test [8] and 20.9 µM (active) in test [3]. In addition, the Potency entry in test [7] was “inactive”.
For the compound `O=C1c2c(O)cc(O)cc2O[C@H](c2cc(O)c(O)c(O)c2)[C@H]1O`, the Potency result in test [8], in [9], in [3] and in [6] was “inactive” in each case. In addition, in test [7], the Potency was 18.7 µM (active).
Consider `Cn1cc(C=C2C(=O)Nc3cccnc32)c2ccccc21`, for which the Potency entry in test [1], in test [4], in [7] and in test [6] was “inactive” each time. For the same compound, the Potency in test [8] is 10.5 µM (active).
`CC(C)C(=O)Oc1ccc(CO)cc1[C@H](CCN(C(C)C)C(C)C)c1ccccc1`: the Potency result in test [1], in [9], in test [3], in [7], in test [5] and in [6] was “inactive” throughout.
